# In PubChem BioAssay (NCATS):
# Results filed as inconclusive are left out. A call without a number means that no potency is given here. Values without a mark were called inactive. Active and inactive are the calls of the source. The call rests on the fitted dose curve; in most records, active means well fitted cell-killing curve with a large enough effect; inconclusive means small, poorly fitted or top-dose-only effect, or effect the other way; inactive means no such curve, though single readings can be large or run the other way.
# Key:
# [1] = Quantitative High-Throughput drug screen in 47 multiple myeloma cell lines against the NCATS MIPE library collection: MM1R_ATCC cell viability assay (AID 1918981); further: nearly all actives have a fitted effect of over 35% in size
# Summary of the method: (§1)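 qHTS format: cells plated (500/well), pin-dosed with MIPE 4.0 compounds, kept 48 h at 37 °C. Readout was CellTiter-Glo luminescence, median RLU.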
# [2] = Quantitative High-Throughput drug screen in 47 multiple myeloma cell lines against the NCATS MIPE library collection: LP1_DSMZ cell viability assay (AID 1918982); further: nearly all actives have a fitted effect of over 35% in size
# Summary of the method: as §1
# [3] = Quantitative High-Throughput drug screen in 47 multiple myeloma cell lines against the NCATS MIPE library collection: KMS28PE_JCRB cell viability assay (AID 1918983); further: nearly all actives have a fitted effect of over 35% in size
# Summary of the method: as §1
# [4] = Quantitative High-Throughput drug screen in 47 multiple myeloma cell lines against the NCATS MIPE library collection: L363_DSMZ cell viability assay (AID 1918984); further: nearly all actives have a fitted effect of over 40% in size
# Summary of the method: as §1
# [5] = Quantitative High-Throughput drug screen in 47 multiple myeloma cell lines against the NCATS MIPE library collection: OCIMY5_PLB cell viability assay (AID 1918988); further: nearly all actives have a fitted effect of over 65% in size
# Summary of the method: as §1
# [6] = Quantitative High-Throughput drug screen in 47 multiple myeloma cell lines against the NCATS MIPE library collection: OPM1_PLB cell viability assay (AID 1918989); further: nearly all actives have a fitted effect of over 40% in size
# Summary of the method: as §1
# [7] = Quantitative High-Throughput drug screen in 47 multiple myeloma cell lines against the NCATS MIPE library collection: U266_ATCC cell viability assay (AID 1919864); further: nearly all actives have a fitted effect of over 35% in size
# Summary of the method: as §1
# [8] = Quantitative High-Throughput drug screen in 47 multiple myeloma cell lines against the NCATS MIPE library collection: XG1_PLB cell viability assay (AID 1919866); further: nearly all actives have a fitted effect of over 35% in size
# Summary of the method: as §1
# [9] = Quantitative High-Throughput drug screen in 47 multiple myeloma cell lines against the NCATS MIPE library collection: UTMC2_PLB cell viability assay (AID 1919868); further: nearly all actives have a fitted effect of over 55% in size
# Summary of the method: as §1
# [10] = Quantitative High-Throughput drug screen in 47 multiple myeloma cell lines against the NCATS MIPE library collection: PE2_PLB cell viability assay (AID 1919869); further: nearly all actives have a fitted effect of over 35% in size
# Summary of the method: as §1
# [11] = Quantitative High-Throughput drug screen in 47 multiple myeloma cell lines against the NCATS MIPE library collection: RPMI8226_ATCC cell viability assay (AID 1919871); further: nearly all actives have a fitted effect of over 30% in size
# Summary of the method: as §1
# [12] = Quantitative High-Throughput drug screen in 47 multiple myeloma cell lines against the NCATS MIPE library collection: OPM2_DSMZ cell viability assay (AID 1919872); further: nearly all actives have a fitted effect of over 30% in size
# Summary of the method: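 Viability readout: CellTiter-Glo luminescence following 5 min room-temperature incubation with reagent. Prior exposure: 48 h, 37C, humidified 5% CO2, 500 cells per well.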
# [13] = Quantitative High-Throughput drug screen in 47 multiple myeloma cell lines against the NCATS MIPE library collection: KMS28BM_JCRB cell viability assay (AID 1919874); further: nearly all actives have a fitted effect of over 35% in size
# Summary of the method: as §1
# [14] = Quantitative High-Throughput drug screen in 47 multiple myeloma cell lines against the NCATS MIPE library collection: OCIMY7_PLB cell viability assay (AID 1918987); further: nearly all actives have a fitted effect of over 65% in size
# Summary of the method: as §1
# [15] = Quantitative High-Throughput drug screen in 47 multiple myeloma cell lines against the NCATS MIPE library collection: SKMM1_PLB cell viability assay (AID 1919863); conditions: SKMM1 myeloma viability, CellTiter-Glo ATP, 48 h; viability: hits give low values; further: nearly all actives have a fitted effect of over 35% in size; on viability: series mostly up to about 46 µM
# Summary of the method: as §1
# [16] = Quantitative High-Throughput drug screen in 47 multiple myeloma cell lines against the NCATS MIPE library collection: XG6_PLB cell viability assay (AID 1919865); further: nearly all actives have a fitted effect of over 40% in size
# Summary of the method: as §1
# [17] = Quantitative High-Throughput drug screen in 47 multiple myeloma cell lines against the NCATS MIPE library collection: VP6_DJ cell viability assay (AID 1919867); further: nearly all actives have a fitted effect of over 40% in size
# Summary of the method: as §1
# [18] = Quantitative High-Throughput drug screen in 47 multiple myeloma cell lines against the NCATS MIPE library collection: PCM6_Riken cell viability assay (AID 1919870); further: nearly all actives have a fitted effect of over 30% in size
# Summary of the method: as §1
# [19] = Quantitative High-Throughput drug screen in 47 multiple myeloma cell lines against the NCATS MIPE library collection: KMS11_JCRBsus cell viability assay (AID 1919873); further: nearly all actives have a fitted effect of over 50% in size
# Summary of the method: as §1
# [20] = Quantitative High-Throughput drug screen in 47 multiple myeloma cell lines against the NCATS MIPE library collection: KMS34_JCRB cell viability assay (AID 1918985); further: nearly all actives have a fitted effect of over 40% in size
# Summary of the method: as §1
# Potency means the concentration at half of the fitted maximal effect.
compound,measurement,setting,value
CN1CCN(c2c(F)cc3c(=O)c(C(=O)O)cn4c3c2OCN4C)CC1,Potency,[1],inactive
same,Potency,[2],inactive
same,Potency,[3],inactive
same,Potency,[4],inactive
same,Potency,[5],inactive
same,Potency,[6],inactive
same,Potency,[7],inactive
same,Potency,[8],inactive
same,Potency,[9],inactive
same,Potency,[10],inactive
same,Potency,[11],inactive
same,Potency,[12],inactive
same,Potency,[13],inactive
Nc1nc(F)nc2c1ncn2[C@@H]1O[C@H](CO)[C@@H](O)[C@@H]1O,Potency,[1],166 nM (active)
same,Potency,[2],590 nM (active)
same,Potency,[3],372 nM (active)
same,Potency,[4],148 nM (active)
same,Potency,[14],118 nM (active)
same,Potency,[5],74.3 nM (active)
same,Potency,[6],743 nM (active)
same,Potency,[15],332 nM (active)
same,Potency,[7],296 nM (active)
same,Potency,[16],209 nM (active)
same,Potency,[8],418 nM (active)
same,Potency,[17],132 nM (active)
same,Potency,[9],235 nM (active)
same,Potency,[10],209 nM (active)
same,Potency,[18],264 nM (active)
same,Potency,[11],418 nM (active)
same,Potency,[12],833 nM (active)
same,Potency,[19],296 nM (active)
same,Potency,[13],526 nM (active)
COc1nc(N)nc2c1ncn2[C@@H]1O[C@H](CO)[C@@H](O)[C@@H]1O,Potency,[1],inactive
same,Potency,[2],inactive
same,Potency,[3],inactive
same,Potency,[4],inactive
same,Potency,[5],inactive
same,Potency,[6],inactive
same,viability,[15],124%
same,Potency,[7],16600 nM (active)
same,Potency,[8],inactive
same,Potency,[17],inactive
same,Potency,[10],inactive
same,Potency,[11],inactive
same,Potency,[12],469 nM (active)
same,Potency,[19],inactive
same,Potency,[13],inactive
COc1cc2nc(N3CCCN(C)CC3)nc(NC3CCN(Cc4ccccc4)CC3)c2cc1OC,Potency,[1],4180 nM (active)
same,Potency,[2],4690 nM (active)
same,Potency,[3],16600 nM (active)
same,Potency,[4],1660 nM (active)
same,Potency,[20],8330 nM (active)
same,Potency,[14],6620 nM (active)
same,Potency,[5],11800 nM (active)
same,Potency,[6],2350 nM (active)
same,Potency,[15],7430 nM (active)
same,Potency,[7],2350 nM (active)
same,Potency,[16],2350 nM (active)
same,Potency,[8],2960 nM (active)
same,Potency,[17],4690 nM (active)
same,Potency,[10],2350 nM (active)
same,Potency,[18],3720 nM (active)
same,Potency,[11],9350 nM (active)
same,Potency,[12],7430 nM (active)
same,Potency,[13],10500 nM (active)
COCCCOc1cc(C[C@@H](C[C@H](N)[C@@H](O)C[C@H](C(=O)NCC(C)(C)C(N)=O)C(C)C)C(C)C)ccc1OC,Potency,[1],inactive
same,Potency,[2],inactive
same,Potency,[3],inactive
same,Potency,[4],inactive
same,Potency,[20],inactive
same,Potency,[5],inactive
same,Potency,[6],inactive
same,Potency,[16],inactive
same,Potency,[8],inactive
same,Potency,[10],inactive
same,Potency,[11],inactive
same,Potency,[12],inactive
same,Potency,[19],inactive
same,Potency,[13],inactive
COc1ccc2cc3[n+](cc2c1OC)CCc1cc2c(cc1-3)OCO2,Potency,[1],4690 nM (active)
same,Potency,[2],4690 nM (active)
same,Potency,[3],16600 nM (active)
same,Potency,[4],6620 nM (active)
same,Potency,[5],14800 nM (active)
same,Potency,[6],18700 nM (active)
same,Potency,[15],14800 nM (active)
same,Potency,[7],9350 nM (active)
same,Potency,[8],16600 nM (active)
same,Potency,[17],7430 nM (active)
same,Potency,[9],3320 nM (active)
same,Potency,[10],14800 nM (active)
CC(C)(C#N)c1cc(Cn2cncn2)cc(C(C)(C)C#N)c1,Potency,[1],inactive
same,Potency,[2],inactive
same,Potency,[3],inactive
same,Potency,[4],inactive
same,Potency,[20],inactive
same,Potency,[5],inactive
same,Potency,[6],inactive
same,Potency,[8],inactive
same,Potency,[10],inactive
same,Potency,[11],inactive
same,Potency,[12],inactive
same,Potency,[13],inactive
Cc1ccnc2c1NC(=O)c1cccnc1N2C1CC1,Potency,[1],inactive
same,Potency,[2],inactive
same,Potency,[3],inactive
same,Potency,[4],inactive
same,Potency,[5],inactive
same,Potency,[6],inactive
same,Potency,[7],16600 nM (active)
same,Potency,[17],26400 nM (active)
same,Potency,[10],26400 nM (active)
same,Potency,[18],26400 nM (active)
same,Potency,[11],inactive
same,Potency,[12],inactive
same,Potency,[19],inactive
same,Potency,[13],inactive
CCN[C@H]1C[C@H](C)S(=O)(=O)c2sc(S(N)(=O)=O)cc21,Potency,[1],inactive
same,Potency,[2],inactive
same,Potency,[3],inactive
same,Potency,[4],inactive
same,Potency,[20],inactive
same,Potency,[5],inactive
same,Potency,[6],inactive
same,Potency,[7],inactive
same,Potency,[10],inactive
same,Potency,[12],inactive
same,Potency,[19],inactive
same,Potency,[13],inactive
NS(=O)(=O)c1cc2c(cc1Cl)NC(C(Cl)Cl)NS2(=O)=O (stereo not drawn),Potency,[1],inactive
same,Potency,[2],inactive
same,Potency,[3],inactive
same,Potency,[4],inactive
same,Potency,[20],inactive
same,Potency,[5],inactive
same,Potency,[6],inactive
same,viability,[15],112%
same,Potency,[8],inactive
same,Potency,[17],inactive
same,Potency,[10],inactive
same,Potency,[11],inactive
same,Potency,[12],inactive
same,Potency,[19],inactive
same,Potency,[13],inactive
Nc1ccc(S(=O)(=O)Nc2ccccn2)cc1,Potency,[1],inactive
same,Potency,[2],inactive
same,Potency,[3],inactive
same,Potency,[4],inactive
same,Potency,[20],inactive
same,Potency,[6],inactive
same,Potency,[16],inactive
same,Potency,[8],inactive
same,Potency,[17],inactive
same,Potency,[10],inactive
same,Potency,[18],inactive
same,Potency,[12],inactive
same,Potency,[19],inactive
same,Potency,[13],inactive
COC(=O)Nc1nc2ccc(Sc3ccccc3)cc2[nH]1,Potency,[1],4180 nM (active)
same,Potency,[2],2350 nM (active)
same,Potency,[3],5260 nM (active)
same,Potency,[4],469 nM (active)
same,Potency,[14],209 nM (active)
same,Potency,[5],1180 nM (active)
same,Potency,[6],1660 nM (active)
same,Potency,[15],3320 nM (active)
same,Potency,[17],1050 nM (active)
same,Potency,[9],2090 nM (active)
same,Potency,[10],1180 nM (active)
same,Potency,[11],5260 nM (active)
same,Potency,[12],3320 nM (active)
same,Potency,[19],935 nM (active)
same,Potency,[13],935 nM (active)
C[C@@H](NCCCc1cccc(C(F)(F)F)c1)c1cccc2ccccc12,Potency,[1],inactive
same,Potency,[2],inactive
same,Potency,[3],inactive
same,Potency,[4],inactive
same,Potency,[5],inactive
same,viability,[15],110%
same,Potency,[7],inactive
same,Potency,[10],inactive
same,Potency,[12],inactive
same,Potency,[13],inactive
